Out of some 330,000 compounds screened, about 2,800 (0.85%) were called active. The list comes from a sample in which actives are over-represented; it also holds similar structures and randomly drawn compounds. Unmarked numbers belong to inactive results.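 How the source made its calls: active means mean inhibition across replicates of 60% or more, whatever share of single replicates reaches that level; inconclusive means some that reach 60%, reason not given; inactive means mean inhibition across replicates below 60%.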

The experiment in a line: inhibitors of MITF-dependent TRPM1 promoter reporter, primary screen, cell-based, SK-MEL-5, single point, luciferase (AID 488899). To be noted: SK-MEL-5 TRPM1 promoter luciferase, 24 h; at 12.5 µM; stronger effect = higher value.
Turning to `CSc1nnc(NC(=O)c2nc(S(=O)(=O)Cc3ccc(C)cc3)ncc2Cl)s1`, the inhibition (as a rule, the change of the read-out against control, counted positive when it falls) is 62.7% (active). With `O=C(N/N=C/c1ccccn1)C12CC3CC(CC(C3)C1)C2` the figure was 0.297%. With `CCc1ccc(-c2cc(C)no2)cc1S(=O)(=O)NCCc1ccc(S(N)(=O)=O)cc1`, the inhibition is -13.2%. Consider `NC(=O)C1CCN(C(=O)c2ccc(-c3ccccc3)cc2)CC1`, for which the inhibition was -7.15%. Under `COc1ccc(C(=O)NC(Cc2ccc(OC(=O)c3ccc(OC)cc3)cc2)C(=O)O)cc1` (centres undefined) stands 3.82%; under `COc1ccc(OC)c(Cc2cnc3nc(N)nc(N)c3c2C)c1`, 8.03%. As for `COc1cc(CC(=O)Nc2nc(-c3ccc(F)c(F)c3)cs2)cc(OC)c1OC`, the inhibition was 0.159%. As to `Cc1ccc(NC(=O)CN2CCCCC2)c2c1CC(C)(C)O2`, the inhibition was -7.61%.

As for `CCOc1cc(N2CCOCC2)c(OCC)cc1NC(=O)c1ccc(C)s1`, the inhibition is 4.27%. Take `CCCCCCCCn1c2c(c(=N)c3c1CCC3)CCCC2`: the inhibition is 77.2% (active). Turning to `COc1ccccc1NC(=O)N(O)C1(C#N)CCCCC1`, the inhibition was -7.2%.

With `CC(OC(=O)CNC(=O)c1ccc(Cl)c([N+](=O)[O-])c1)C(=O)NCc1ccco1` (centres undefined), the inhibition is -4.83%. Take `COc1ccc(-n2c(C)nn(CC3CC3)c2=O)cc1`: the inhibition was -0.556%. `CCC1([N+](=O)[O-])COC(c2ccc(C(C)C)cc2)OC1` (centres undefined): the inhibition was -55.6%. Turning to `COc1cc2ccccc2cc1C(=O)N(CCN(C)C)c1nc2c(F)cccc2s1`, the inhibition is 2.41%. For the compound `CCOC(=O)c1c(NC(=O)CN2C(=O)NC3(CCC(C)CC3)C2=O)sc(C)c1CC` (centres undefined), the inhibition was 0.199%. Turning to `O=C(CCNC(=O)c1ccc([N+](=O)[O-])cc1)NC1CCCCC1`, the inhibition is 8.98%. As to `CC[C@H]1CN2CCc3cc(OC)c(OC)cc3[C@@H]2C[C@@H]1C[C@H]1NCCc2cc(OC)c(OC)cc21`, the inhibition is 85.1% (active). Take `O=C(Nc1ccc(Br)cn1)C1CCN(S(=O)(=O)c2cccs2)CC1`: the inhibition is 20.1%.

In the case of `C[C@@H]1C[C@@H]2O[C@H]2/C=C\C=C\C(=O)Cc2c(Cl)c(O)cc(O)c2C(=O)O1`, the inhibition is 71.8% (active).

For the compound `CC(=O)NCCNC(=O)c1cc(-c2cccc3ccccc23)nc2ccccc12`, the inhibition was 9.13%. On to `Cc1ccc(-c2nnc(-c3ccc(NC(=O)c4cccs4)cc3)o2)cc1`, for which the inhibition was 73.5% (active). Under `O=C(Nc1cc2c3c(c1)C1CCCC1CN3CC1CCCC21)c1ccc([N+](=O)[O-])cc1` (centres undefined) stands 1.02%; under `CC(=O)Nc1ccc(Nc2cc(C)nc(Nc3ccc(NC(C)=O)cc3)n2)cc1`, -5.88%.

The values are drawn from PubChem BioAssay AID488899 (Broad Institute, 2010).
